Holding throughout (test): NCI-60 one-dose screen, 48 h (100 = growth as untreated, 0 = no growth, -100 = all killed)
Holding throughout (conditions): 10 µM unless noted

Test [1] has as its system NCI-H226 lung.
The subject of test [2] is NCI-H322M lung.
Test [3] deals with HOP-62 NSCLC.
The test system of test [4] is NCI-H460 lung.
The subject of test [5] is NCI-H522 lung.
In test [6] the test system is A549/ATCC NSCLC.
The test system of test [7] is 786-0 renal.
Test [8] concerns COLO 205 colon.
Test [9] relates to DU-145 prostate.
Test [10] concerns K-562 leukemia.
Test [11] has as its system MALME-3M melanoma.
Test [12] concerns MDA-MB-231 breast.
Test [13] concerns RXF 393 renal.
In test [14] the test system is SF-268 CNS.
The test system of test [15] is SF-295 CNS.
Test [16] has as its system SF-539 CNS.
For test [17], the system named is UACC-257 melanoma.
For test [18], the system named is M14 melanoma.
Test [19] has as its system NCI-H23 lung.
In test [20] the test system is HCT-15 colon.

Among the data in PubChem BioAssay (NCI) are growth values, retold here.

This is part of a sample that, as a whole, favours compounds with a hit. Of some 83,000 tested, about 20% had one in any assay.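 A percent growth of 40 corresponds to 60% growth inhibition; 0 means no net growth; -100 means all cells died. Active threshold: below 10.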 A number with no mark means an inactive call. Activity calls are given as the source filed them.

In the case of `CCN(CC)CCNc1ccc(Cl)cc1Cl`, the growth in test [1] was 108%; in test [2], 94.9%; in test [3] it was 95.8%; in test [4], 107%; in [5], 98.5%; in [6] it was 107%. Moreover, the growth in [7] is 104%; in test [8] it was 108%; in test [9] it was 107%; in test [10] it was 104%; in test [11], 106%; in test [12] it was 118%. In addition, the growth in [13] was 103%; in [14], 101%; in test [15] it was 109%; in test [16] it was 111%; in [17] it was 95%; in test [18] it was 102%.
In the case of `CCOC(=O)c1c(C)c(C(=O)OCC)n(C)c1C`, the growth was 121% in [19]; 66.6% in test [1]; 85.4% in test [2]; 117% in test [4]; 102% in [5]; 91.7% in [6]. The growth is 92.5% in test [7]; 141% in [8]; 99% in test [9]; 103% in test [10]; 112% in [11]; 85.6% in test [12]. Further, the growth in [14] was 93.9%; in [15], 87.1%; in [16], 101%; in [17], 134%; in test [18], 112%; in test [20] it was 102%.
On to `CCOC(=O)C(Cc1ccccc1)(C(=O)OCC)C(Br)C(=O)c1ccccc1` (centres undefined), for which the growth was 84.4% in test [19]; 88% in test [1]; 83.9% in test [2]; 93% in [4]; 22.5% in test [5]; 80.2% in [6]. Also, the growth was 50% in test [7]; 63% in [8]; 93% in test [9]; 54.2% in test [11]; 64.2% in [12]; 75.5% in test [13]. In addition, the growth was 88% in test [14]; 94.5% in [15]; 105% in test [16]; 70.9% in [17]; 84.1% in [18]; 41.9% in [20].
Take `Cc1cc(C(=O)O)c(C)cc1C(=O)O`: the growth is 107% in test [19]; 101% in test [1]; 76.8% in [2]; 119% in test [4]; 96.5% in test [5]; 103% in test [6]. For the same compound, the growth was 101% in test [7]; 120% in test [8]; 120% in test [9]; 101% in test [10]; 89.5% in test [11]; 114% in test [12]. The growth is 116% in [13]; 115% in test [14]; 113% in test [16]; 104% in test [17]; 101% in test [18]; 104% in test [20].
As for `COc1cc2c(-c3nc4cc(Cl)c(F)cc4s3)cc(=O)oc2c(C)c1OC`, the growth in test [19] is -48.6% (active); in test [1], -48.8% (active); in test [2], 7.69% (active); in test [4], -36.1% (active); in test [5] it was -83.9% (active); in [6] it was -53.9% (active). The growth in [7] was -70.2% (active); in test [8] it was -46.6% (active); in [9], -85.3% (active); in test [10], -22.6% (active); in test [12] it was -50.4% (active); in test [14] it was -63.5% (active). The growth was -81.5% (active) in [15]; -89% (active) in test [16]; -77.6% (active) in [17]; -35.2% (active) in [18]; -39.1% (active) in [20].
For the compound `O=C1C(=O)c2ccc(Br)cc2-c2cc(Br)ccc21`, the growth in test [19] is 42%; in [1], 88.6%; in [2] it was 91.2%; in [4], 78.8%; in test [5] it was 0.737% (active); in [6], 89.7%. Further, the growth is 50.9% in [7]; 119% in test [8]; 68.4% in test [9]; 4.69% (active) in test [10]; 70.4% in test [11]; -23.4% (active) in test [12]. For the same compound, the growth in test [13] was 26.1%; in test [14] it was 22.4%; in test [15], 78.1%; in [16], 117%; in [17], 76.8%; in [18] it was 68%. For the same compound, the growth in test [20] was 50.2%.
Take `COc1ccc(Nc2ccnc(NCCCNc3ccnc4cc(Cl)ccc34)n2)cc1`: the growth in test [19] was 58.1%; in test [1], 69.6%; in test [2], 3.32% (active); in [4] it was -56.5% (active); in test [5], -55% (active); in [6] it was -14.5% (active). The growth in test [7] was -97.7% (active); in test [8], -65% (active); in test [9], 22.4%; in test [10], -19.2% (active); in test [11], -81.5% (active); in test [12], -73.4% (active). Further, the growth in test [13] is -90% (active); in test [14], -28.6% (active); in [15], -82.2% (active); in [16], -100% (active); in test [18] it was -91.9% (active); in test [20] it was -54.6% (active).
For the compound `NC(=O)SCC(=O)Nc1ccccc1-c1ccccc1`, the growth is 97.2% in [19]; 117% in test [1]; 106% in test [2]; 116% in test [4]; 50.1% in [5]; 91.7% in [6]. Further, the growth is 95.5% in test [7]; 95.3% in test [8]; 103% in test [10]; 158% in [11]; 99.7% in [12]; 138% in test [13]. Also, the growth was 109% in test [15]; 89.5% in test [16]; 85.7% in [17]; 97.7% in test [18]; 107% in test [20].
Turning to `C[n+]1ccc(Nc2ccc(NC(=O)c3ccc(Nc4cc[n+](C)c5ccc(N)cc45)cc3)cc2)cc1`, the growth in test [19] is 104%; in test [1], 82.6%; in [2] it was 146%; in test [4] it was 82.6%; in [5] it was 109%; in test [7], 97%. The growth was 92.8% in [8]; 119% in test [9]; 88.5% in [10]; 142% in test [11]; 97% in test [12]; 105% in [14]. Further, the growth in test [15] was 72.7%; in [16] it was 85.9%; in [18] it was 103%; in test [20], 99.9%.
